Screening data: PubChem BioAssay, National Center for Advancing Translational Sciences (NCATS)
Shown are actives, neighbours in structure and some others; about 2.4% of the full set was active somewhere.
GLS inh – qHTS for Inhibitors of Glutaminase (GLS). Glutaminase kidney isoform, mitochondrial (Homo sapiens), O94925. GLS enzymatic activity, qHTS titration. Potency, µM (top dose mostly 45.5 µM), for the others: at the highest dose activity change, negative = inhibition, hits mostly inhibitors. actives 0.21% (n = 410,000). AID 624170, 2012; also: potency is read from the fitted curve at half-maximal effect; % is scaled to controls: 0 for no effect and ±100 for the full control effect
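hKGA; 45 mM KH2PO4 pH 8.2 + 0.02% Tween-20; cpd via pin tool; 1 mM Gln soln; GluOx/HRP/Amplex Red; RT 30 min; fluor. t0 & final.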
Pol beta inh – qHTS Assay for Inhibitors of DNA Polymerase Beta; Potency, µM (top dose mostly 114 µM), inactives show at the highest dose activity change, negative = inhibition, actives largely listed as inhibitors; actives 1.3% (n = 340,000); Pol beta primer extension/strand displacement, fluorescence kinetic; AID 485314, 2010; P06746; also: potency is read from the fitted curve at half-maximal effect; % is scaled to controls: 0 for no effect and ±100 for the full control effect
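Reaction started by 50 nM substrate onto compound-treated Pol beta (10 nM, 15 min preincubation, room temperature); plates read at 0 min and 10 min. Normalized concentration-effect data fitted by four-parameter Hill equation.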
Pol kappa inh – qHTS for Inhibitors of Polymerase Kappa; actives 0.53% (n = 400,000); DNA polymerase kappa (Homo sapiens), Q9UBT6; Potency, µM (highest dose often 107 µM), without a hit: at the top dose activity, negative = inhibition, most hits filed as inhibitors; purified Pol kappa, fluorescent DNA synthesis assay, 10 min; AID 588579, 2011; also: potency is read from the fitted curve at half-maximal effect; % is scaled to controls: 0 for no effect and ±100 for the full control effect
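Pol kappa 10 nM + cpd, 15 min RT; start w/ substrate 50 nM final; fluorescence kinetic read, 0 and 10 min. Neg ctrl: buffer, no enzyme.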
Pol eta inh-1 – qHTS for Inhibitors of Polymerase Eta; actives 1.2% (n = 390,000); DNA polymerase eta (Homo sapiens), Q9Y253; recombinant Pol eta, fluorescent DNA replication assay; Potency, µM (doses to about 114 µM), for inactives: at the top dose activity change, negative = inhibition, hits mostly inhibitors; also: potency is read from the fitted curve at half-maximal effect; % is scaled to controls: 0 for no effect and ±100 for the full control effect
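Fluorescent replication assay: 50 nM final substrate added after a 15 min room-temperature compound preincubation with 10 nM enzyme. Signal taken at 0 min and again at 10 min.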
POLI inh – qHTS for Inhibitors of Polymerase Iota. DNA polymerase iota (Homo sapiens), Q9UNA4. Pol iota fluorescent replication assay, 10 min. Potency, µM (doses to about 115 µM), inactives show at the highest dose activity, negative = inhibition, actives largely listed as inhibitors. actives 1% (n = 390,000); also: potency is read from the fitted curve at half-maximal effect
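Pol iota at 10 nM preincubated 15 min with compounds at room temperature; reaction started with fluorescent substrate, 50 nM final. Fluorescence read kinetically at 0 and 10 min; buffer-only wells as negative control.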
APEX1 inh – qHTS Assay for Inhibitors of the Human Apurinic/apyrimidinic Endonuclease 1 (APE1). DNA repair nuclease/redox regulator APEX1 (Homo sapiens), P27695. actives 0.35% (n = 350,000). recombinant APE1, TAMRA/BHQ-2 abasic DNA cleavage fluorescence. Potency, µM (series often up to 65.8 µM), without a hit: at the highest dose activity change, negative = inhibition, most hits filed as inhibitors;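 also: potency is read from the fitted curve at half-maximal effect; plate controls were vehicle for no effect and reference inhibitor for full effect; nearly all actives have a fitted effect of over 55% in size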
Target sequence (P27695 whole entry, looked up): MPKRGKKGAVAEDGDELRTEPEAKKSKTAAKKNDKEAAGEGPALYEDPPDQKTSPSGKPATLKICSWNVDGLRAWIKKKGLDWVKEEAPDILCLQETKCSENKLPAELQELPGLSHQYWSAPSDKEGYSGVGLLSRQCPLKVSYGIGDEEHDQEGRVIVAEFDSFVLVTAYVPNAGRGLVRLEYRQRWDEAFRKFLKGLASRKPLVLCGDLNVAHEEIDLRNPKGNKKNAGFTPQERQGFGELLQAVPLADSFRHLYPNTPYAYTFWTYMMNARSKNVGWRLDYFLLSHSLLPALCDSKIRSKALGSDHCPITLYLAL
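APE1 at 0.75 nM final was preincubated with compound 15 min at room temperature, then 50 nM double-stranded THF abasic-site substrate (5'-TAMRA/3'-BHQ-2) was added. Fluorescence (ex 525/em 598 nm) was read kinetically; third-minus-first read gave activity.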
TbPGK inh – qHTS for inhibitors of Phosphogylcerate Kinase: Hit Validation Screen. shares compounds with Pol kappa inh. TbPGK coupled GAPDH assay, Kinase-Glo luminescence. Potency, µM (series often up to 57.5 µM), for the others: at the top dose activity change, negative = inhibition, most hits filed as inhibitors. actives 79% (n = 500). AID 686980, 2013; also: potency is read from the fitted curve at half-maximal effect; % is scaled to controls: 0 for no effect and ±100 for the full control effect; nearly all actives have a fitted effect of over 65% in size
POLI cherry-pick – qHTS for Inhibitors of Polymerase Iota: Confirmatory Assay for Cherry-picked Compounds; shares compounds with Pol kappa inh; Pol iota primer extension, TAMRA/BHQ fluorescence; Potency, µM, usual class: inhibitors; actives 77% (n = 1,500); AID 720496, 2013; also: potency is read from the fitted curve at half-maximal effect
GALK inh confirm – Confirmation Assay for Inhibitors of Human Galactokinase (GALK). shares compounds with Pol eta inh-1. purified GALK, Kinase-Glo ATP depletion luminescence. Potency, µM (highest dose often 115 µM), without a hit: top-dose activity, negative = inhibition, usual class: inhibitors. actives 70% (n = 150). AID 2015, 2009
Target sequence (P51570 whole entry, looked up): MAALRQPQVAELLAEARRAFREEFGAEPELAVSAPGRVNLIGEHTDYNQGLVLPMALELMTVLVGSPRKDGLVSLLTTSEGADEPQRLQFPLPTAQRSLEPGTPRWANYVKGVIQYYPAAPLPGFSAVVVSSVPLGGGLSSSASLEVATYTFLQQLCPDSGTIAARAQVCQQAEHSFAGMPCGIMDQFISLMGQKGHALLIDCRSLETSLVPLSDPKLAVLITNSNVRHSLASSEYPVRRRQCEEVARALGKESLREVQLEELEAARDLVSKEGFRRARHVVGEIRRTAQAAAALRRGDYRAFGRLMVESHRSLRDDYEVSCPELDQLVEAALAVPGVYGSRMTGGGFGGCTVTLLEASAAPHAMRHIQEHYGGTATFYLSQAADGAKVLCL
GALK redox cs – Confirmatory Assay for Inhibitors of Human Galactokinase (GALK): Phenol-HRP redox assay counterscreen; AID 2035, 2009; shares compounds with Pol eta inh-1; Potency, µM (series often up to 115 µM), for the others: at the highest dose activity change, negative = H2O2 signal, hits mostly inhibitors; Phenol red-HRP H2O2 redox cycling, absorbance 600 nm; actives 40% (n = 150)
HEK293 viability – Secondary Assay for Inhibitors of Human Galactokinase (GALK): HEK-293 Cell Viability Assay | shares compounds with Pol eta inh-1 | HEK-293 viability, ATP luminescence (CellTiter-Glo), 24/48 h | Potency, µM (series often up to 46.1 µM), inactives show top-dose activity change, negative = cytotoxicity, hits mostly inhibitors | actives 10% (n = 170) | AID 2547, 2010; also: potency is read from the fitted curve at half-maximal effect; % is scaled to controls: 0 for no effect and ±100 for the full control effect
Pol eta inh-2 – qHTS for Inhibitors of Polymerase Eta: Confirmatory Assay for Cherry-picked Compounds; shares compounds with Pol eta inh-1; Pol eta primer extension, TAMRA/BHQ fluorescence, 10 min; Potency, µM, hits mostly inhibitors; actives 64% (n = 2,600); AID 720502, 2013; also: potency is read from the fitted curve at half-maximal effect
* marks the source's active call; other numbers are inactive results; ! = a repeat was not active; [ ] = remark or other dose. Calls follow the shape of the dose curve; as a rule, active = well fitted curve in the direction sought with a large enough effect; inconclusive = small, poorly fitted or top-dose-only effect, or another doubt; inactive = no such curve, though single readings can be large; an effect the other way counts as inactive or inconclusive.

Results for O=C(c1ccncc1)N1C2C=CC(C2)C1(C(F)(F)F)C(F)(F)F (stereo unspecified) ?
Pol beta inh: -4.3%; APEX1 inh: 3.1%

What do the screens show for `C=C(C)C(=O)Nc1cccc(C2=NOC3(C2)C[C@@H](C(N)=O)N(C(=O)/C=C/C=C/C)C3)c1` (stereo partly specified)?
GLS inh: 11.2µM*; Pol beta inh: 2.51µM*; Pol kappa inh: 28.2µM*; Pol eta inh-1: 3.16µM*; POLI inh: 22.4µM*; APEX1 inh: inconclusive; TbPGK inh: 0.73µM*; POLI cherry-pick: inconclusive; Pol eta inh-2: 16.9*

Results for O=C(c1ccc(=O)oc1)N1CCCc2ccccc21 ?
GLS inh: 15.8µM*; Pol beta inh: -100.9%; Pol kappa inh: 20µM*; Pol eta inh-1: 3.55µM*; POLI inh: 12.6µM*; APEX1 inh: 31.6µM*; POLI cherry-pick: 42.3*; Pol eta inh-2: 30.1*

What do the screens show for `O=C(COc1ccccc1[N+](=O)[O-])OCCCOC(=O)COc1ccccc1[N+](=O)[O-]`?
GLS inh: 5.0%; Pol beta inh: 13.5%; Pol kappa inh: -1.8%; Pol eta inh-1: -5.6%; POLI inh: -13.7%; APEX1 inh: 37.1%

How did Cc1cc(C)n(CCc2nc(-c3ccco3)cs2)n1 do in these assays?
GLS inh: 9.7%; Pol beta inh: 31.6µM*; Pol kappa inh: 70.8µM*; Pol eta inh-1: 79.4µM*; POLI inh: 14.1µM*; APEX1 inh: inconclusive; POLI cherry-pick: 75.2*; Pol eta inh-2: 84.9*

What do the screens show for `O=S(=O)(c1ccccc1)c1cc(O)ccc1O`?
GLS inh: inconclusive; Pol beta inh: inconclusive; Pol kappa inh: 2.2%; Pol eta inh-1: -17.8%; POLI inh: 47.5%; APEX1 inh: -4.6%

What do the screens show for `COc1cc(/C=C(\C#N)c2nc3ccccc3[nH]2)ccc1OCc1ccc(F)cc1`?
GLS inh: 3.0%; Pol beta inh: 11.2µM*; Pol kappa inh: -21.1%; Pol eta inh-1: 79.4µM*; POLI inh: inconclusive; POLI cherry-pick: 67*; Pol eta inh-2: inconclusive

How did CC1(C)Cc2cccc(OCC(=O)OCC(=O)c3ccccc3)c2O1 do in these assays?
GLS inh: -0.2%; Pol kappa inh: -27.2%; Pol eta inh-1: -9.4%; POLI inh: -7.2%; APEX1 inh: -14.3%

Results for CN(C)Cc1ccccc1-c1ccc2ncnc(NC3CCNCC3)c2c1 ?
Pol kappa inh: 0.2%[60.1 µM]; APEX1 inh: 5.7%

Results for O=C(COC(=O)c1ccccc1[N+](=O)[O-])c1ccc2c(c1)OCO2 ?
GLS inh: -8.5%; Pol kappa inh: -10.1%; Pol eta inh-1: inconclusive; POLI inh: 41.4%; APEX1 inh: 10.9%; TbPGK inh: 9.19µM*

What do the screens show for `Cc1ccc(NC(=O)CN2C(=O)N/C(=C/c3ccccc3OCc3cccc(C(=O)O)c3)C2=O)cc1`?
GLS inh: 0.0%; Pol beta inh: 35.5µM*; Pol kappa inh: inconclusive; Pol eta inh-1: 25.1µM*; POLI inh: 20µM*; APEX1 inh: 18.9µM*; TbPGK inh: 16.3µM*; POLI cherry-pick: 42.3*; Pol eta inh-2: inconclusive

How did CCCc1nc2c(=O)n(C)c(=O)nc-2n(C)n1 do in these assays?
GLS inh: 2.7%; Pol beta inh: inconclusive; Pol kappa inh: 6.4%; Pol eta inh-1: 0.891µM*; POLI inh: -97.1%; APEX1 inh: inconclusive; TbPGK inh: 1.46µM*; POLI cherry-pick: 1.5*; GALK inh confirm: 0.943µM*; GALK redox cs: 0.668µM*; HEK293 viability: 9.96µM*; Pol eta inh-2: 2.69*

Results for CN(C)CC#CCC(O)(c1ccccc1)c1ccccc1 ?
GLS inh: -5.4%; Pol beta inh: 22.3%; Pol kappa inh: -12.8%; Pol eta inh-1: 0.7%; POLI inh: 117.1%; APEX1 inh: -3.5%
